Records with an inconclusive call do not appear. The source made the active and inactive calls. Calls come from the whole dose curve; as a rule, active = well fitted cell-killing curve with a large enough effect; inconclusive = small, poorly fitted or top-dose-only effect; inactive = no such curve, though single readings can be large or run the other way.
Experiment: qHTS of pediatric cancer cell lines to identify multiple opportunities for drug repurposing: Primary screen for Saos-2 cells (AID 1347097); note: nearly all actives have a fitted effect of over 40% in size
Details: Saos-2 viability, CellTiter-Glo ATP luminescence, 48 h; series mostly up to 46 µM
Text: Drug repurposing or repositioning has been offered as a strategy for drug development in oncology programs. This approach has special potential for childhood cancers and other rare or orphan diseases, where the expected return on new drug development has been a disincentive to pharmaceuticals. […] In this project we exploit the poly-pharmacology of drugs to discover new indications via phenotypic screening of a panel of 19 well-characterized cell lines derived from solid tumors seen in children and adolescents. The goal is to identify approved drugs with previously unrecognized anticancer properties that has the potential to reveal new mechanisms and biological processes involved in carcinogenesis or drug resistance. We employed a titration-based paradigm (quantitative high-throughput screening or qHTS), where all compounds were tested at multiple concentrations for their effect on cell viability. Concentration-response curves (CRCs) were derived directly from the primary screen, and both potency and efficacy values were used to identify compounds with robust bioactivity profiles. We screened the NIH Chemical Genomics Center (NCGC) Pharmaceutical Collection (NPC) and Mechanism Interrogation Plate (MIPE) small molecule collections of approved and investigational compounds against these cell lines; and measured metabolically active cells after 48 hours of compound treatment as a proxy for cell viability. […] Assay Submitter: Nathalia J. Martinez, National Center for Advancing Translational Sciences, National Institutes of Health, Rockville, MD, USA; email: natalia.martinez@nih.gov Shen, M et al. Quantitative high-throughput phenotypic screening of pediatric cancer cell lines identifies multiple opportunities for drug repurposing. Oncotarget 2017 Dec 19;9(4):4758-4772. PMID 29435139.
The cells were obtained from University of North Carolina (UNC), Pediatric Preclinical Testing Program (PPT), and Coriell Institute (CI). qHTS cell viability assay: Cells were assayed in growth media at a density of 500-1,000 cells/well. Five microliters of cells were dispensed into 1,536-well, white, solid-bottom, TC-treated plates (Greiner Bio One) using a multidrop dispenser and incubated at 37 degrees C, 5% CO2, under a humidified atmosphere for 5 hours. Twenty-three nanoliters of compounds and controls (neutral control DMSO or positive control bortezomib at final concentration of 2.3 µM) were subsequently transferred by Kalypsys pintool. For primary screens, the MIPE collection was tested at 11-point dilutions (final concentrations range from 0.78 nM to 46 µM) and the NPC collection at 8-point dilutions (final concentrations range from 0.59 nM to 46 µM). Compounds tested in follow-up screens were assayed at 11-point dilutions. Cells were incubated for 48 hours, followed by addition of 3 µL of CellTiter-Glo (Promega). After a 15 min incubation at room temperature, samples were analyzed for luminescence intensity using a ViewLux High-throughput CCD imager equipped with clear filters.
With `O=C(O)c1ccc[n+]([O-])c1` the outcome was “inactive”. With `C[N+]1(C)CCCC(OC(=O)C(O)(c2ccccc2)c2ccccc2)C1` (stereo not given) the outcome was “inactive”. In the case of `C=CCSCC1Nc2cc(Cl)c(S(N)(=O)=O)cc2S(=O)(=O)N1` (stereo not given), the outcome is reported as “inactive”. With `O=C(O)C(S)C(S)C(=O)O` (stereo not given) the outcome was “inactive”. With `NS(=O)(=O)c1ccc(C(=O)O)cc1` the outcome was “inactive”. With `COCC(=O)Nc1c(I)c(C(=O)NCC(O)CO)c(I)c(C(=O)N(C)CC(O)CO)c1I` (stereo not given) the outcome was “inactive”. With `Cc1ccc2c(c1)c1c3n2CCNC3CCC1` (stereo not given) the outcome was “inactive”. For `CCOC(=O)[C@H](CCc1ccccc1)N[C@@H](C)C(=O)N1CCC[C@H]1C(=O)O`, the outcome was “inactive”. In the case of `CC(=O)Nc1ccc(C(=O)O)cc1`, the outcome is reported as “inactive”. With `CCN(CC)CC1CCCCN1CC(=O)N1c2ccccc2C(=O)Nc2cccnc21` (stereo not given) the outcome was “inactive”. In the case of `NS(=O)(=O)c1cc(-c2nn[nH]n2)c(NCc2cccs2)cc1Cl`, the outcome is reported as “inactive”. In the case of `CC(C)(C)NCC(O)COc1cccc2c1CCC(=O)N2` (stereo not given), the outcome is reported as “inactive”. With `CN1C(=O)CC(c2ccccc2)C1=O` (stereo not given) the outcome was “inactive”. With `CC[N+](CC)(CC(=O)Nc1c(C)cccc1C)Cc1ccccc1` the outcome was “inactive”. For `NC(=O)NC1NC(=O)NC1=O` (stereo not given), the outcome was “inactive”. With `CCCOC(=O)c1ccc(N)cc1` the outcome was “inactive”. In the case of `O=C(OOC(=O)c1ccccc1)c1ccccc1`, the outcome is reported as “inactive”. With `NC(=O)N[C@@H](CCC(=O)O)C(=O)O` the outcome was “inactive”. In the case of `O=C(O)c1ccccc1OP(=O)(O)O`, the outcome is reported as “inactive”. In the case of `CN1CCCN=C1COC(=O)C(O)(c1ccccc1)C1CCCCC1` (stereo not given), the outcome is reported as “inactive”. With `COC(=O)N/N=C/c1c[n+]([O-])c2ccccc2[n+]1[O-]` the outcome was “inactive”. With `CC(=O)[C@@]1(O)CC[C@H]2[C@@H]3C[C@H](C)C4=CC(=O)C=C[C@]4(C)[C@@]3(F)[C@@H](O)C[C@@]21C` the outcome was “inactive”. With `COc1ccc2cc(CCC(C)=O)ccc2c1` the outcome was “inactive”. In the case of `CCOC(=O)[C@H](CCc1ccccc1)N[C@@H](C)C(=O)N1Cc2cc(OC)c(OC)cc2C[C@H]1C(=O)O`, the outcome is reported as “inactive”. For `Cc1c(C)c2c(c(C)c1OC(=O)c1cccnc1)CC[C@@](C)(CCC[C@H](C)CCC[C@H](C)CCCC(C)C)O2`, the outcome was “inactive”. With `CC[C@]12CCCN3CCc4c(n(c5ccccc45)[C@@](O)(C(=O)OC)C1)[C@@H]32` the outcome was “inactive”. In the case of `CC(=O)Nc1ccc(OCCOCCOc2ccc(NC(C)=O)cc2)cc1`, the outcome is reported as “inactive”. With `C=CCN1C[C@H](C(=O)N(CCCN(C)C)C(=O)NCC)C[C@@H]2c3cccc4[nH]cc(c34)C[C@H]21` the outcome was “inactive”. With `NC(=O)CC[C@@H](N)C(=O)O` the outcome was “inactive”. With `O=c1[nH]cnc2nc[nH]c12` the outcome was “inactive”. For `O=C(O)c1ccc(OCCCOc2ccc(C(=O)O)cc2)cc1`, the outcome was “inactive”. With `CC(=O)N1C[C@H](O)C[C@H]1C(=O)O` the outcome was “inactive”. In the case of `Cc1cc(OI)c(C(C)C)cc1-c1cc(C(C)C)c(OI)cc1C`, the outcome is reported as “inactive”. In the case of `O=C(NCCCN1CCOCC1)c1ccc(Cl)cc1`, the outcome is reported as “inactive”. With `CCCNC(C)(C)COC(=O)c1ccccc1` the outcome was “inactive”. With `COc1nccnc1NS(=O)(=O)c1ccc(N)cc1` the outcome was “inactive”. For `O=C(Cn1ccnc1[N+](=O)[O-])NCCO`, the outcome was “inactive”. For `Cc1cc(C)nc(NS(=O)(=O)c2ccc(N)cc2)n1`, the outcome was “inactive”. With `NS(=O)(=O)c1cc2c(cc1C(F)(F)F)NCNS2(=O)=O` the outcome was “inactive”. In the case of `CCOc1cc(NC(C)=O)ccc1C(=O)OC`, the outcome is reported as “inactive”.

— PubChem BioAssay (NCATS)
